Results on 39 molecules are retold here after the supplement of paper PMC11219838.

Values without a mark were called inactive.

The test has as its system Ditylenchus dipsaci. In words: proportion of mobile D. dipsaci (mixed stage) relative to DMSO control (fraction of DMSO control); higher = more viable, less nematicidal, active = 0.86 or less; extreme values may be limits of the assay. Particulars: 60 µM; 5 days; temperature: 20 °C. In outline: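 D. dipsaci were grown on pea plants in Gamborg B-5 agar and extracted through a filter funnel into water, and about 20 worms were added per 96-well well in distilled water. Compound was pinned to 60 µM final (0.6% v/v DMSO), and sealed plates were shaken at 200 rpm for 5 days at 20 °C. After 2 µL 1 M NaOH was added, mobile worms were scored microscopically. Mobility was expressed relative to DMSO controls and averaged over two biological replicates.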
Turning to `COc1ccc(-c2nnc(SCC(=O)N(C)c3ccccc3)o2)cc1`, the “proportion of mobile D. dipsaci” value is 1. In the case of `COc1nc(-c2ccccc2)ccc1-c1noc(C(C)C)n1` it was 1. In the case of `Cc1cc(OCc2nc(-c3ccncc3)no2)cc(C)c1Cl` it was 1. In the case of `O=C(CSc1nnc(-c2ccccc2Cl)o1)Nc1ccc(Br)cn1` it was 1. `COc1ccc(-c2noc(-c3cc(C)ccc3C)n2)cc1`: the “proportion of mobile D. dipsaci” value is 1. In the case of `COc1ccc(-c2nnc(SCc3ccc(C#N)cc3)o2)cc1` it was 1. Turning to `COc1ccc(-c2nnc(SCC(=O)Nc3ccc(Cl)cc3C)o2)cc1`, the “proportion of mobile D. dipsaci” value was 1. For the molecule `COc1ccc(-c2noc(-c3ccc(Br)cc3)n2)cc1`, the “proportion of mobile D. dipsaci” value was 1. As for `COc1cccc(-c2nc(-c3ccc(Br)cc3)no2)c1`, the “proportion of mobile D. dipsaci” value was 1.

Regarding `Clc1cc(Br)ccc1OCc1nc(-c2ccccc2)no1`, the “proportion of mobile D. dipsaci” value was 1.

Take `COc1ccccc1NC(=O)CSc1nnc(-c2ccccc2)o1`: the “proportion of mobile D. dipsaci” value is 1. `CCOc1ccccc1-c1nnc(SCC(=O)Nc2nccs2)o1`: the “proportion of mobile D. dipsaci” value is 1. In the case of `Cc1ccc(NC(=O)CSc2nnc(-c3ccccc3)o2)cc1F` it was 1.

Take `Cc1ccc(-c2noc(-c3ccc4c(c3)OCCO4)n2)cc1`: the “proportion of mobile D. dipsaci” value is 1. With `Fc1ccc(CSc2nnc(-c3ccccn3)o2)cc1`, the “proportion of mobile D. dipsaci” value is 1. Regarding `CCOc1nc(C)ccc1-c1noc(-c2ccccc2F)n1`, the “proportion of mobile D. dipsaci” value was 1.

In the case of `O=C(CSc1nnc(-c2cccc(Br)c2)o1)Nc1ccccn1`, the “proportion of mobile D. dipsaci” value was 1. In the case of `COc1ccc(-c2nc(-c3ccc(Cl)cc3)no2)cc1` it was 1. For the molecule `CC1CCN(C(=O)CSc2nnc(-c3cc4ccccc4o3)o2)CC1`, the “proportion of mobile D. dipsaci” value is 1. In the case of `COc1cccc(-c2noc(COc3ccc4ccccc4c3)n2)c1` it was 1; in that of `O=C(CSc1nnc(-c2ccco2)o1)Nc1cccc(C(F)(F)F)c1`, 1.

On to `O=C(c1ccccc1-c1nc(-c2ccccc2Cl)no1)N1CCCC1`, for which the “proportion of mobile D. dipsaci” value is 1.

For `CCOc1ccccc1-c1nc(-c2ccc(F)cc2)no1`, the “proportion of mobile D. dipsaci” value was 1. For `O=C(Nc1ccccc1-c1nc(-c2cccnc2)no1)c1cc2ccccc2o1`, the “proportion of mobile D. dipsaci” value is 0.9.

Turning to `C(=C\c1ccccc1)/CSc1nnc(-c2ccncc2)o1`, the “proportion of mobile D. dipsaci” value is 1.

On to `CCOc1nc(-c2ccc(C)cc2)ccc1-c1noc(-c2ccncc2)n1`, for which the “proportion of mobile D. dipsaci” value is 1. In the case of `O=C(CSc1nnc(-c2ccc(Cl)cc2Cl)o1)N1CCCCC1` it was 1; in that of `COc1nc(-c2ccc(C)cc2)ccc1-c1noc(C)n1`, 1. In the case of `Cc1ccccc1-c1noc(-c2ccc(F)cc2)n1` it was 1. In the case of `CC(C)Oc1cccc(-c2nc(-c3ccccn3)no2)c1` it was 1.

Regarding `CCOc1ccc(NC(=O)CSc2nnc(-c3ccncc3)o2)cc1`, the “proportion of mobile D. dipsaci” value was 1.

As to `CCOc1ccc(-c2nc(-c3ccccc3)no2)cc1`, the “proportion of mobile D. dipsaci” value is 1.

Regarding `CCn1c(SCc2nnc(-c3ccccc3)o2)nnc1-c1ccco1`, the “proportion of mobile D. dipsaci” value is 1.

Take `O=C(c1ccccc1-c1nc(-c2ccccc2)no1)N1CCCCC1`: the “proportion of mobile D. dipsaci” value is 1. In the case of `Ic1ccccc1-c1nc(-c2cccnc2)no1`, the “proportion of mobile D. dipsaci” value was 1. In the case of `Cc1ccc(-c2nc(-c3ccccc3)no2)cc1C` it was 1. In the case of `Clc1cccc(OCc2nc(-c3ccncc3)no2)c1` it was 1; in that of `COc1ccc(Cl)cc1-c1nc(-c2ccccc2C)no1`, 1. In the case of `Ic1cccc(-c2nc(-c3cccnc3)no2)c1` it was 1.
